The supplement of paper PMC10849652
Of roughly 8,800 targets only a part is listed; those with a hit were picked by preference. About 0.5% of all pairs of compound and target were hits.

Assays:
Assay in all cases: log2 fold change, soluble protein after heating vs DMSO (PISA); higher = thermal stabilisation; K562 lysate, 10 uM; active = over 0.2 and 3.5 SD of the protein, either way, in both replicates (recomputed)
[1] = compound: C#Cc1cccc(Nc2ncnc3cc(OCCOC)c(OCCOC)cc23)c1 [erlotinib]
In short: (§1)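 K562 pellets were dounce-homogenised in PBS pH 7.4 with 1 mM MgCl2, and the crude extract at 1 mg/mL protein was treated with 10 μM compound for 30 min. Aliquots were heated for 3 min across 48°C-58°C, pooled, and brought to 0.5% NP-40 at 4°C; soluble protein was the supernatant after 21,000xg for 90 min. Soluble protein was quantified by TMTpro 16plex LC-MS/MS with channel sums equalised, and reported as log2 fold change in thermal stability against DMSO controls, with values from duplicates.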

[2] = compound: C/C(=N\NC(=O)C1=CC(=CC=C1)S(=O)(=O)N2CCOCC2)/C3=C(C=CC(=C3)Cl)O
In short: as §1

[3] = compound: C1=CC(=CC=C1C2=NC3=C(N2)C=C(C=C3)C(=O)N)OC4=CC=C(C=C4)Cl
In short: as §1

[4] = compound: C1=CC2=C(C=CC(=C2)/C=C\3/C(=O)NC(=NCC4=CC=CS4)S3)N=C1
In short: as §1

[5] = compound: C1=CC2=NC=CN=C2C=C1/C=C/3\C(=O)NC(=O)S3
In short: as §1

[6] = compound: C1=CC=C(C=C1)C2=NC(=C(N2)C3=CC=NC=C3)C4=CC(=C(C=C4)Cl)O
In short: as §1

[7] = compound: C1=CC=C2C(=C1)C3=NNC4=CC=CC(=C43)C2=O
In short: as §1

[8] = compound: C1CCN(C1)C(=O)NC2=CC=CC(=C2)NC3=NC=C(C(=N3)NCCC4=CN=CN4)Br
In short: as §1

[9] = compound: C1CN(CCC1(CC2=CC=C(C=C2)Cl)N)C3=NC=NC4=C3C=CN4
In short: as §1

[10] = compound: C1COCCN1CCN2C3=CC=CC=C3N=C2NC(=O)C4=CC(=CC=C4)[N+](=O)[O-] [IRAK-1-4 Inhibitor I]
In short: as §1

Measured: log2 fold change

LYRM4 (UniProt Q9HD34)
Chain of UniProt Q9HD34 (Q9HD34 whole entry, looked up): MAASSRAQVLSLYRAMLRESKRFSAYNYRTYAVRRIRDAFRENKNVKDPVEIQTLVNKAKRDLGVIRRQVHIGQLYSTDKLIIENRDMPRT
inactive: [1] -0.009 | [2] 0.016 | [3] 0.02 | [4] -0.117 | [5] -0.017 | [6] -0.011 | [7] -0.002 | [8] -0.02 | [9] 0.06 | [10] 0.005

MAD2L2 (UniProt Q9UI95)
Chain of UniProt Q9UI95 (Q9UI95 whole entry, looked up): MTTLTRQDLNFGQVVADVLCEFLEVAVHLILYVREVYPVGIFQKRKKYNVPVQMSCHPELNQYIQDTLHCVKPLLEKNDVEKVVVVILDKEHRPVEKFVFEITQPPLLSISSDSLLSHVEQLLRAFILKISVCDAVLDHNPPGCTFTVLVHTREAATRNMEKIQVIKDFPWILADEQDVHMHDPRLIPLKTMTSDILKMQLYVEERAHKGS
inactive: [1] 0.173 | [2] 0.004 | [3] 0.209 | [4] -0.035 | [5] 0.035 | [6] -0.09 | [7] -0.101 | [8] 0.094 | [9] 0.102 | [10] 0.004

MANEA (UniProt Q5SRI9)
Chain of UniProt Q5SRI9 (Q5SRI9 whole entry, looked up): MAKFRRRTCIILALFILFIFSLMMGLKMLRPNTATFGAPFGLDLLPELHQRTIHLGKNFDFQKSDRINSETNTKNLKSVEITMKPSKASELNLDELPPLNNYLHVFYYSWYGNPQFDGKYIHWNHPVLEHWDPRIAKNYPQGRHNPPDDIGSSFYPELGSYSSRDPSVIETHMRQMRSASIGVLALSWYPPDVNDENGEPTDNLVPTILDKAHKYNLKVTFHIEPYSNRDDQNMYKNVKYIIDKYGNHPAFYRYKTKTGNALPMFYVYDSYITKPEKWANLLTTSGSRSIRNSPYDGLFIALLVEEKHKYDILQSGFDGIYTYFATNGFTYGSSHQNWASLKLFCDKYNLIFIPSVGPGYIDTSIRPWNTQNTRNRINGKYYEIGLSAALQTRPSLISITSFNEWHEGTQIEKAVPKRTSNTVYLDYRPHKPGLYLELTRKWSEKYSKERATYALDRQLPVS
inactive: [1] -0.079 | [2] -0.119 | [3] 0.076 | [4] 0.089 | [5] 0.027 | [6] 0.118 | [7] -0.092 | [8] -0.014 | [9] 0.016 | [10] 0.041

KNL1 (UniProt Q8NG31)
Chain of UniProt Q8NG31 (Q8NG31 whole entry, looked up): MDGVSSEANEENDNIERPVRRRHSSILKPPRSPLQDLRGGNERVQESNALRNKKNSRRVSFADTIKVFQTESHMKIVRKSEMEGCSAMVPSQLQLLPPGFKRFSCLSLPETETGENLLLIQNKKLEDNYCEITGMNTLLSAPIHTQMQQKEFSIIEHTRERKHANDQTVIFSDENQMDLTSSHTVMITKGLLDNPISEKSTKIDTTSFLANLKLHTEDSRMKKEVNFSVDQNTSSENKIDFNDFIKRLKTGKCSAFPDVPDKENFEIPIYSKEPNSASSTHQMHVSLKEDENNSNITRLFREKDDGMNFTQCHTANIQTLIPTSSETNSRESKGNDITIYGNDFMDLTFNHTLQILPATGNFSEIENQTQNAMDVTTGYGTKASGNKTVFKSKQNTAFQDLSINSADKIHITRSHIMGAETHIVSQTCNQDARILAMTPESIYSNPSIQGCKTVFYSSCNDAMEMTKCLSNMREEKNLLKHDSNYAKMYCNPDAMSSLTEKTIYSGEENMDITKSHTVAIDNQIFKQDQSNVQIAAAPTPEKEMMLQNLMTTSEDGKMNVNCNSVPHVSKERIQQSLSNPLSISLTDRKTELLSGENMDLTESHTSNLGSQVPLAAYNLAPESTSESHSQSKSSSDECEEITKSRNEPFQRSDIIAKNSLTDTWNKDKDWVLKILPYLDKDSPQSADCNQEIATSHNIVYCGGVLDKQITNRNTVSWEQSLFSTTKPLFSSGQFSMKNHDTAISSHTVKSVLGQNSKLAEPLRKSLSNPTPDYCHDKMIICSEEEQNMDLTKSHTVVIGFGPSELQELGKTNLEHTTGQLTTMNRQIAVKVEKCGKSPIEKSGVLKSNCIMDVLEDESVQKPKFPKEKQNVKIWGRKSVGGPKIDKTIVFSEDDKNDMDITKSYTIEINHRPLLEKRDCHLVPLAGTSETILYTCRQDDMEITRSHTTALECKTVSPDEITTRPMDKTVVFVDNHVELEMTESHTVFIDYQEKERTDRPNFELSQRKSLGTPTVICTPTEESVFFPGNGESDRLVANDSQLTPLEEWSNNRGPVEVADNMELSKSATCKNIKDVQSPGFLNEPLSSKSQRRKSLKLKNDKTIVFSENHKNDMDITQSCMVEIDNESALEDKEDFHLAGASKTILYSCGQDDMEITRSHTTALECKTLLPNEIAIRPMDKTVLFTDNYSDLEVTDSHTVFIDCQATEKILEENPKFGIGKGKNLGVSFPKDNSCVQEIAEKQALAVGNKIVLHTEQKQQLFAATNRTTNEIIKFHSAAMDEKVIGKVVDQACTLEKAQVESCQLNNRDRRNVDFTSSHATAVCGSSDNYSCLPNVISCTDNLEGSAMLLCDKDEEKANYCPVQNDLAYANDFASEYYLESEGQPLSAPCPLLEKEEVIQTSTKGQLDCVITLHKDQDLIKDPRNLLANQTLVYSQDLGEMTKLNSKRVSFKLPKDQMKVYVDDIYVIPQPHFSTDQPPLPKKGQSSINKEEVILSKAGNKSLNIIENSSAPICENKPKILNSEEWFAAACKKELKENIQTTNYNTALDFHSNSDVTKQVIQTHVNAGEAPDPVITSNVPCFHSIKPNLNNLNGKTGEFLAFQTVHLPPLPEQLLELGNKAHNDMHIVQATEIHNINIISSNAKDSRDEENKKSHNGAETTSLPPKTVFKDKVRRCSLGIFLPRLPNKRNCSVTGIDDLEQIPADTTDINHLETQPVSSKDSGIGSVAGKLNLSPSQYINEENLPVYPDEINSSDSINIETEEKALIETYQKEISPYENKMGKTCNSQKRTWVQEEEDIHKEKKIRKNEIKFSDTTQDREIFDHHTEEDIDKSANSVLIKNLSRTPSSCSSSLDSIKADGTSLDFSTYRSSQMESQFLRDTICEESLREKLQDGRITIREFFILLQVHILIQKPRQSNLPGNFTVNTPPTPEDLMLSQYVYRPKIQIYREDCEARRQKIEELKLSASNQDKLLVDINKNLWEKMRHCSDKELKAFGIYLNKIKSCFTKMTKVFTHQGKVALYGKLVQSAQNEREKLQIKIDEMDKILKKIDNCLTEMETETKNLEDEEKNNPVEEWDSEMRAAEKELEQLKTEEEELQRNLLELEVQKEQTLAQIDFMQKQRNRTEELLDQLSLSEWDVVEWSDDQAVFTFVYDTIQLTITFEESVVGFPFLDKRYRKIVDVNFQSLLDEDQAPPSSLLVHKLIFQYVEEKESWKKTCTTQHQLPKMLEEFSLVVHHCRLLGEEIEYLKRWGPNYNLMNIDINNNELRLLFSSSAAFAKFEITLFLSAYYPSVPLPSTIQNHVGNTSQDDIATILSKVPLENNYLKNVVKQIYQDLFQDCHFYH
inactive: [1] -0.005 | [2] -0.015 | [3] 0.002 | [4] 0 | [5] -0.017 | [6] 0.019 | [7] -0.015 | [8] 0.006 | [9] -0.007 | [10] 0.002

KLC1 isoform 6 (UniProt Q07866)
Chain of UniProt Q07866 (Q07866 whole entry, looked up): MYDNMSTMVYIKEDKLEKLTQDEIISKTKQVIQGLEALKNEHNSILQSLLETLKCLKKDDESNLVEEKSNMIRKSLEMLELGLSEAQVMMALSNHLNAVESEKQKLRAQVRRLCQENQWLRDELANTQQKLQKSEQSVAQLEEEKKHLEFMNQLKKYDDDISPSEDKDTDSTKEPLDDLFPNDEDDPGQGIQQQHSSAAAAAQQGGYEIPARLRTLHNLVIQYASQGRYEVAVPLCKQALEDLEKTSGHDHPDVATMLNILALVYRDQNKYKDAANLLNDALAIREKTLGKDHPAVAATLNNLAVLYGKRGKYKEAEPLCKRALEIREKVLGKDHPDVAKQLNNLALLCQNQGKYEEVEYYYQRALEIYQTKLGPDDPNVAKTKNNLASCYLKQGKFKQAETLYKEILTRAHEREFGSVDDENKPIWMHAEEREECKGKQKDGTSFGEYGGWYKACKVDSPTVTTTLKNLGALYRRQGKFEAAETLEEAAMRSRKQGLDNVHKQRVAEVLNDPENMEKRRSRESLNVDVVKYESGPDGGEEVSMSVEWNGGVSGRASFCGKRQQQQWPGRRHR
inactive: [1] -0.02 | [2] -0.023 | [3] 0.002 | [4] 0 | [5] -0.033 | [6] 0.002 | [7] -0.007 | [8] -0.027 | [9] -0.01 | [10] 0.011

MRPL35 (UniProt Q9NZE8)
active: [4] 0.296
inactive: [1] -0.005 | [2] -0.237 | [3] -0.025 | [5] 0.012 | [6] -0.011 | [7] -0.133 | [10] -0.041

LAS1L (UniProt Q9Y4W2)
Chain of UniProt Q9Y4W2 (Q9Y4W2 whole entry, looked up): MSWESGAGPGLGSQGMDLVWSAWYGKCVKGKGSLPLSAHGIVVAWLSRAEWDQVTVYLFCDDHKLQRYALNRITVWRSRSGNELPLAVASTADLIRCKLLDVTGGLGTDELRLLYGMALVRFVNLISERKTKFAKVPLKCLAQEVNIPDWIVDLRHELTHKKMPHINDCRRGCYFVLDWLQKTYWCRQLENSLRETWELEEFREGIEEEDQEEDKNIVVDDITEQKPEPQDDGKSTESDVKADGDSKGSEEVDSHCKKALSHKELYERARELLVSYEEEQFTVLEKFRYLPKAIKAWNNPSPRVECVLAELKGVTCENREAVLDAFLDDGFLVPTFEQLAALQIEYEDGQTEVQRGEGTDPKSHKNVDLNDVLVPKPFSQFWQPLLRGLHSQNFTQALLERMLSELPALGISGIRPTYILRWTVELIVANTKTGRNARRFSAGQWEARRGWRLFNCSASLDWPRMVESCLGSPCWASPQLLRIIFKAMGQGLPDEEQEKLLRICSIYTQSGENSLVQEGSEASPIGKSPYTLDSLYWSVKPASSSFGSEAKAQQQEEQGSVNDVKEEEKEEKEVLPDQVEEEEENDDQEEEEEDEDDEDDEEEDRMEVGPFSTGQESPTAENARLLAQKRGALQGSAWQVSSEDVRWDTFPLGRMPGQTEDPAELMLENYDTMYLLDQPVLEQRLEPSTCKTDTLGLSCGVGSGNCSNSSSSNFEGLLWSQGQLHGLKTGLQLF
inactive: [1] 0.053 | [2] -0.011 | [3] -0.003 | [4] -0.018 | [5] 0.022 | [6] 0.007 | [7] 0.028 | [8] -0.004 | [9] -0.027 | [10] -0.002
